This is a sample that favours compounds with a hit; in the whole collection about 3.7% have one here.
Nrf2 ARE act: qHTS of Nrf2 Activators. 410,000 tested, 0.31% active. Potency, µM (top dose mostly 46.1 µM), for the others: top-dose activation, hits mostly activators. AREc32 ARE-luciferase reporter (MCF7-derived line), luminescence, 24 h. AID 624171, 2012; also: potency is read from the fitted curve at half-maximal effect; % of control where 0% means no effect; nearly all actives have a fitted effect of over 65% in size
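AREc32 cells carrying an ARE-driven firefly luciferase, 1000 cells/well in OPTI-MEM with 5% FBS, dosed after overnight attachment and incubated 24 hr at 37 deg C. Steady-Glo luminescence read after 30 min at RT.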
Nrf2 inh: Nrf2 qHTS screen for inhibitors; A549 ARE-Fluc reporter, luciferase luminescence, 18-24 h; Potency, µM (highest dose often 46 µM), for the others: at the top dose activity change, negative = inhibition, usual class: inhibitors; 360,000 tested, 2.1% active; AID 504444, 2011; also: potency is read from the fitted curve at half-maximal effect; % is scaled to controls: 0 for no effect and ±100 for the full control effect; nearly all actives have a fitted effect of over 60% in size
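Two sequential reads on A549 ARE_Fluc cells exposed to compound for 18-24 h: a CellTiter-Fluor fluorescence read for viability, then a luciferase luminescence read for Nrf2/ARE activity.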
ClpP mod: qHTS Assay for Activators of ClpP | ATP-dependent Clp protease proteolytic subunit (Bacillus subtilis (strain 168)), P80244 | purified B. subtilis ClpP, FRET peptide cleavage, 20 min | Potency, µM (doses to about 57.5 µM), for inactives: at the highest dose activity change, negative = active | 340,000 tested, 1.9% active | AID 651965, 2013; active = well fitted falling curve with a large enough effect; inconclusive = small, poorly fitted or top-dose-only effect; inactive = no such curve, though single readings can be large or run the other way; also: potency is read from the fitted curve at half-maximal effect; the source files actives as falling curves though it sought activators and does not explain the sign; nearly all actives have a fitted effect of over 65% in size
Target sequence (P80244 whole entry, looked up): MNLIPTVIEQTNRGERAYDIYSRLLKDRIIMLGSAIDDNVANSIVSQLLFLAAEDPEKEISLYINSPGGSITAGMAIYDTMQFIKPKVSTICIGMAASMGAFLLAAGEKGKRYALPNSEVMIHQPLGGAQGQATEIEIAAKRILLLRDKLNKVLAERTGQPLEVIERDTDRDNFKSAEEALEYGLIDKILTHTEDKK
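FRET quenching reversal measured ClpP activation: 10 microg/mL B. subtilis ClpP at pH 8 with the FRET-FV decapeptide, read at 430 nm after 320 nm excitation. The 20-min minus 0-min signal was scaled between DMSO/no-enzyme wells and ADEP (5.8 microM final).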
A549 tox: Nrf2 qHTS screen for inhibitors: counterscreen for cytotoxicity. Potency, µM (titrated, usually from 46 µM), for the others: top-dose activity change, negative = cytotoxicity, actives largely listed as inhibitors. 390,000 tested, 0.16% active. A549 ARE-Fluc cells, CellTiter-Fluor viability, 18-24 h. AID 504648, 2011; also: potency is read from the fitted curve at half-maximal effect; % is scaled to controls: 0 for no effect and ±100 for the full control effect
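Cytotoxicity counterscreen: CellTiter-Fluor fluorescence was measured in A549 ARE_Fluc cells after 18-24 h of compound exposure in a concentration series. The subsequent BugLite luminescent read reports ARE-luciferase activity.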
miR-21 act: qHTS Assay for Modulators of miRNAs and/orActivators of miR-21; HeLa miR-21 FLuc reporter, luciferase, 48 h; Potency, µM (titrated, usually from 38.3 µM), inactives show at the highest dose activity change, positive = activation, usual class: activators; 340,000 tested, under 10 active; AID 2288, 2010;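 also: % of control where 0% means no effect; miR-21 action dims this reporter so a rising signal means less miR-21 action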
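HeLa cells endogenously expressing miR-21, stably carrying CMV-driven firefly luciferase with a downstream miR-21 binding site, 2000 cells/well. Titrations up to approximately 40 uM, 48 hours; luciferase luminescence read.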
TCR act: Activators of T cell receptors: qHTS campaign. primary human leukocytes, anti-CD3, IL-2 HTRF, 48 h. Potency, µM (doses to about 9.22 µM), for the others: top-dose activation of IL-2 secretion, actives largely listed as activators. 330,000 tested, under 10 active. AID 504894, 2011; also: % of control where 0% means no effect
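TCR engagement came from a-CD3 beads alone, with compounds added to primary human leukocytes for 48 hr. Secreted IL-2 bridged europium cryptate- and d2-labelled anti-IL-2 antibodies, giving FRET emission at 665nm after 320nm excitation.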
* marks the source's active call; other numbers are inactive results; ? = inconclusive; . = no result shown; [ ] = remark or other dose. Unless noted, calls follow the shape of the dose curve; as a rule, active = well fitted curve in the direction sought with a large enough effect; inconclusive = small, poorly fitted or top-dose-only effect, or another doubt; inactive = no such curve, though single readings can be large; an effect the other way counts as inactive or inconclusive.

SMILES	Nrf2 ARE act	Nrf2 inh	ClpP mod	A549 tox	miR-21 act	TCR act
C=CCn1c(O)c(N=NC(=S)Nc2ccccc2F)c2ccccc21	0%	?	2%	?	25%	-1%
O=C(NCC(c1ccco1)N1CCc2ccccc2C1)C(=O)Nc1cc(F)ccc1F (stereo unspecified)	-1%	-15%	-1%	1%	.	2%
COc1cc(COc2ccc3c(C)c(Cc4ccccc4)c(=O)oc3c2)cc(OC)c1OC	-1%	?	-1%	-5%	-5%	2%
CC(=O)c1cn(CC(=O)Nc2ccc(C)cc2)c2ccccc12	4%	?	0%	-3%	9%	1%
CN(C)c1oc(-c2ccccc2Cl)nc1C#N	3%	-7%	14µM*	8%	-38%	-2%
Cc1nn(C)cc1CN(C)C(=O)c1nn2c(c1Cl)NC(c1cccs1)CC2C(F)(F)F (stereo unspecified)	0%	16µM*	1%	-5%	8%	-6%
COC(=O)c1ccccc1NC(=O)NCc1cccnc1	0%	6%	28µM*	0%	2%	2%
CCOC(=O)c1cc(C#N)c(N)nc1C	0%	.	22µM*	11%	-23%	.
O=C(NCc1ccncc1)C(=O)N/N=C/c1ccc(OCc2ccccc2)cc1	4%	-6%	.	-2%	-7%	8%
O=C(c1cccs1)N1CCCC(N2CCN(c3cccc(C(F)(F)F)c3)CC2)C1 (stereo unspecified)	2%	21µM*	1%	-10%	20%	5%
O=c1cc(COc2ccccc2[N+](=O)[O-])nc2sccn12	8.9µM*	4%	.	-3%	-10%	-1%
FC(F)(F)c1ccccc1Cc1c(-c2cccc(Br)c2)nc2c3ccccc3ccn12	13µM*	.	-13%	.	.	.
CC1CCC2C(=O)N(c3ccc(Cc4ccncc4)cc3)C(=O)C2C1 (stereo unspecified)	-1%	10µM*	.	-14%	16%	-7%
CSc1cccc(NS(=O)(=O)c2ccc3c(c2)oc(=O)n3C)c1	-1%	26µM*	2%	-5%	-2%	6%
CC(=O)Nc1ccc(S(=O)(=O)N2CCN(c3nc(NC4CCCC4)c4ccccc4n3)CC2)cc1	27%	-29%	28µM*	?	-5%	0%
O=C1c2ccccc2C(=O)N1c1ccc2ccccc2n1	.	-6%	.	-11%	.	.
OCCN(Cc1cccnc1)Cc1ccccn1	2%	14%	-1%	21µM*	.	1%
COc1ccccc1N1CCN(C(=O)Cc2c(C(=O)O)c(C)cn2C)CC1	-1%	.	-1%	5%	-4%	.
CCCN1CCN(C(=O)Cn2nc(C)n3c(cc4c(OC)cccc43)c2=O)CC1	0%	1%	.	2%	.	0%
COc1ccc(C(C(=O)NCC2CCCO2)N(C(=O)CNC(=O)c2ccco2)c2cc(C)ccc2C)cc1OC (stereo unspecified)	0%	3%	2%	0%	-4%	4%
Cc1ccc(C(=O)Nc2cc(-c3nc4cc(Cl)ccc4o3)ccc2C)c(C)c1	-2%	8%	0%	5%	-22%	.
N=c1c2c(-c3ccccc3)c(-c3ccccc3)n(Cc3ccco3)c2ncn1CCCn1ccnc1	6%	?	2%	?	22%	6%[46.1 µM]
Cc1ccc(NC(=O)c2ccc3c(c2)CCC(=O)N3)cc1C	.	5%	.	2%	.	.
CN(C)C(=O)CSc1cccc2cccnc12	?	.	20µM*	-3%	20%	-5%
O=C(/C=C\c1cccs1)c1c(O)ccc2ccc(=O)oc12	11µM*	1%	-2%	-1%	4%	-6%[46.1 µM]
SMILES	Nrf2 ARE act	Nrf2 inh	ClpP mod	A549 tox	miR-21 act	TCR act
O=C(N/N=C/c1ccccc1)c1[nH]c2ccc(Br)cc2c1-c1ccccc1	-1%	?	22µM*	-16%	21%	-1%[46.1 µM]
FC(F)(F)c1cccc(N2CCN(C(=S)NC3CCCCC3)CC2)c1	0%[9.22 µM]	16µM*	0%	-16%	6%	13%[46.1 µM]
O=C(NCc1ccccc1F)C1CCCN(C(=O)N2CCOc3ccccc32)C1 (stereo unspecified)	0%	-12%	-4%	7%	-7%	.
Cc1ccc(O)c(-c2cc(C(F)(F)C(F)F)nc(-c3ccccc3)n2)c1	-1%	.	25µM*	-1%	0%	7%
CCCCOC(=O)CSCC(=O)N1N=C(c2cccs2)CC1c1ccc(F)cc1 (stereo unspecified)	0%	4%	14µM*	-1%	-6%	2%[46.1 µM]
COc1cccc(COc2ccc3c(C)c(Cc4ccccc4)c(=O)oc3c2)c1	-1%	3%	13µM*	3%	.	1%
CCOc1ccc(NC(=O)C2CCCN(c3c(CC)c(C)nc4ncnn34)C2)cc1 (stereo unspecified)	0%	10µM*	.	-14%	3%	3%
O=C(CSc1ccccc1F)NNC(=O)c1cncc(Br)c1	0%	10%	0%	4%	.	-1%
Cc1cc(C)cc(NC(=O)N2CCC(C(=O)c3ccc(F)cc3)CC2)c1	-1%	15µM*	.	-15%	9%	0%
O=C(NC(=S)Nc1ccc(F)c([N+](=O)[O-])c1)c1ccccc1F	29%	?	.	-4%	-28%	3%
Cc1ccnc(NC(=O)c2ccc(NC(=O)CC3SC(N4CCCC4)=NC3=O)cc2)c1 (stereo unspecified)	0%	?	-1%	-1%	.	5%
COc1ccccc1-c1cc(C(F)(F)F)n2ncc(S(=O)(=O)c3ccccc3)c2n1	0%	-20%	28µM*	.	0%	-1%
COc1cc(NC(=O)c2oc3c(c2C)-c2nn(Cc4cccc(Cl)c4)cc2CC3)cc(OC)c1	6%	?	20µM*	4%	-17%	.
CC(C)(C)C(=O)NC(=S)NNC(=O)c1ccncc1	0%	?	.	2%	-2%	6%
CCc1c(C)nc2c(-c3ccccc3OC)c(C)[nH]n2c1=O	0%	?	.	-1%	3%	-5%
Cc1cccc(N2CCN(CC(=O)Nc3nccs3)CC2)c1C	0%	16µM*	-1%	-23%	4%	6%
COc1ccc(OCCN(C)CC(=O)Nc2c(C)cccc2C)cc1	0%	-20%	20µM*	1%	-4%	6%
CCc1ccc(OCc2cc(=O)n3c4c(sc3n2)CCCC4)cc1	0%	9%	-27%	13%	-10%	.
CCn1cc(S(=O)(=O)c2ccccc2)c(=O)c2cc(F)c(N3CCCCCC3)cc21	3%	?	32µM*	?	0%	.
